Assay outcomes as filed in PubChem BioAssay.
An excerpt weighted towards active compounds, which were near 2.3% of everything screened.
M1 antag: human M1 muscarinic receptor antagonists, primary screen, CHO-K1 cells, Fluo-8 calcium fluorescence, 1536-well; CHO-K1 hM1, ACh EC80 antagonist; inhibition, % at 3 µM; Muscarinic acetylcholine receptor M1 (Homo sapiens), P11229; 1.3% of 360,000 active;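 active = percent inhibition above its own plate's cutoff, namely the mean of that plate's compound wells plus 3 SD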;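 note: peak over basal fluorescence ratio during 140 s after agonist addition; 0% = ACh EC80 plus DMSO and 100% = DMSO alone without agonist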
Target sequence (P11229 whole entry, looked up): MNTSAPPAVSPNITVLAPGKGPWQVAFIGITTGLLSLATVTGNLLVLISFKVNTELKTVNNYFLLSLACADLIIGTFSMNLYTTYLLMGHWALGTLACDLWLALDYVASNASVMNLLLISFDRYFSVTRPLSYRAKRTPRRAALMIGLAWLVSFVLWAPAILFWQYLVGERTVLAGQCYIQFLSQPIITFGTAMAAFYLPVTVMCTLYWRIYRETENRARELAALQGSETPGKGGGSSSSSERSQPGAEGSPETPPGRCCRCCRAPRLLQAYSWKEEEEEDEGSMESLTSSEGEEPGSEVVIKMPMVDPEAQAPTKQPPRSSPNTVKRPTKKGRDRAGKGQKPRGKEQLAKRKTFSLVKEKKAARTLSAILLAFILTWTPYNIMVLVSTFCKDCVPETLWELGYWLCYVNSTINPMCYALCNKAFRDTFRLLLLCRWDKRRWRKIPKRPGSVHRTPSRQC
M1 PAM parental: nonselective calcium activators in parental CHO-K1 cells, primary screen, counter-screen for M1 PAM project, cell-based, Fluo-8 calcium fluorescence, full deck, 1536-well. activation, % at 3 µM. 0.02% of 360,000 active. ATP EC20; 0% at ATP EC20, 100% at ATP max. AID 602247, 2012;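 active = activation above the run cutoff, the mean activation of all test compounds plus 3 SD, cut at about 40% in these data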;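 note: peak over basal fluorescence ratio in a 140 s read after ATP addition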
CHO-K1 Ca antag: counter-screen for M1 antagonists: effect in parental CHO-K1 cells | 0.6% of 360,000 active | AID 602250 | ATP-induced calcium, Fluo-8 fluorescence | inhibition, % at 3 µM;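 active = inhibition above a per-plate cutoff, the plate's mean sample inhibition plus 3 SD, cut at about 24% in these data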;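 note: 0% = DMSO plus EC80 ATP and 100% = DMSO alone without ATP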
CHRM1 PAM: human M1 muscarinic receptor positive allosteric modulators, primary screen, CHO-K1 cells, Fluo-8 calcium fluorescence, 1536-well. Muscarinic acetylcholine receptor M1 (Homo sapiens), P11229. CHO-K1 hM1, ACh EC20; 0% = ACh EC20, 100% = maximal ACh. activation, % at 3 µM. 0.088% of 360,000 active. AID 588819, 2011; in the data active = activation above about 19%, passing the limit was not always enough
CHO-K1 Ca ag: counter-screen for M1 agonists: effect in parental CHO-K1 cells. Fluo-8 calcium fluorescence; scaled to maximal ATP response, vehicle zero. activation, % at 3 µM. 0.48% of 360,000 active; in the data active = activation above about 15%;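 note: untransfected CHO-K1 host cells lacking M1 receptor as counterscreen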
M1 ag: human M1 muscarinic receptor agonists, primary screen, Fluo-8 calcium fluorescence, CHO-K1 cells, HTS; activation, % at 3 µM; 0.33% of 360,000 active; AID 588814, 2011; CHO-K1 hM1, agonist mode; 0% DMSO, 100% acetylcholine EC100;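 active = activation above the run's mean compound activation plus 3 SD, cut at about 16% in these data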;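 note: peak over basal fluorescence ratio within a 140 s kinetic read after compound addition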
Active calls of the source: *; nt = no result given.

SMILES | M1 antag | M1 PAM parental | CHO-K1 Ca antag | CHRM1 PAM | CHO-K1 Ca ag | M1 ag
CC(C)(C)c1ccc(/C=N/OCC(=O)NCc2ccccc2)cc1 | -10 | 21 | -13 | 15 | 1 | 18*
O=C(CN1CCN(Cc2ccccc2)CC1)Nc1cccc(C(F)(F)F)c1 | -10 | -8 | 26* | 11 | 0 | -4
OCC1OC(n2cnc3c(SCc4ccccc4)nc(NO)nc32)C(O)C1O (stereo unspecified) | 71* | 12 | -15 | -30 | 1 | -9
CC/C(=N\NC(=O)Nc1ccccc1)c1ccccc1 | 9 | 2 | 34* | 3 | 1 | -2
Nc1ccn([C@@H]2O[C@H](C(=O)N3CCSC3)[C@@H](O)[C@H]2O)c(=O)n1 | -12 | -8 | -5 | 3 | 0 | -2
O=C(CNCc1ccc(Cl)cc1)Nc1ccc(C(=O)N2CCCCCC2)cc1 | -7 | 17 | -12 | 5 | 10 | -3
CCc1ccc(-c2nc(CS(=O)CC(=O)NCc3ccc4c(c3)OCO4)c(C)o2)cc1 (stereo unspecified) | -9 | -14 | 1 | 9 | -1 | -7
NC(=O)CC(NC(=O)Cc1ccc(Cl)cc1)c1ccc(NC2CCN(Cc3ccccc3)CC2)c([N+](=O)[O-])c1 (stereo unspecified) | 27 | -2 | 2 | -27 | 0 | -11
OC(CNCC(c1ccc(Cl)cc1Cl)c1c[nH]c2ccccc12)c1ccccc1 (stereo unspecified) | -3 | 15 | 2 | 9 | 16* | -2
C=CCNC(=O)N1CCCC(C(=O)c2cccc(OC(C)C)c2)C1 (stereo unspecified) | 4 | -17 | 4 | -7 | -1 | -2
CC(C)c1c(C(=O)N/N=C/c2ccsc2)nnn1-c1nonc1N | 17 | 14 | 6 | -7 | 22* | 28*
CCOC(=O)C1CCC(CNCc2ccc(Cl)cc2)CC1 (stereo unspecified) | 45* | 27 | -14 | -20 | 1 | -10
CC(O)CSc1nc2c(c(=O)n(C)c(=O)n2C)n1CCCc1ccccc1 (stereo unspecified) | -29 | 20 | 2 | 24* | 1 | 0
COC(=O)c1ccc(CN2CCCC(C(=O)c3ccccc3OC)C2)cc1 (stereo unspecified) | 7 | 10 | -13 | -6 | 1 | 27*
NC(=O)c1sc2nc3c(cc2c1N)CCCCCC3 | -12 | 17 | -7 | 4 | 0 | -5
CC(=O)C1=CCC(c2ccc(Br)cc2)N(S(=O)(=O)c2ccc(C)cc2)C1 (stereo unspecified) | 37* | 11 | 13 | -24 | 4 | -9
COc1ccc(F)cc1C(=O)C1CCCN(Cc2cccn2-c2cccnc2)C1 (stereo unspecified) | -10 | 12 | -3 | 0 | 2 | -8
COc1cc(C2C(C#N)=C(N)Oc3c2oc(CO)cc3=O)ccc1OC(C)C (stereo unspecified) | -8 | 14 | -9 | 11 | 1 | -4
CCOC(=O)c1sc(NC(=O)Nc2ccccc2Cl)cc1C | 18 | -1 | 22 | -13 | 12 | -1
COc1ccc(-c2cc(C)no2)cc1S(=O)(=O)NCC1CCN(Cc2cc(C)ccc2C)CC1 | 51* | 6 | -17 | -25 | 3 | -5
CCN(CC)CCCNC(=O)CC1Oc2ccc(C)cc2NC1=O (stereo unspecified) | 8 | 2 | -2 | -14 | 0 | -14
COc1ccc(NCc2ccc(OC)c(Cn3ccnc3)c2)c(OC)c1 | 34* | -3 | -3 | -22 | 5 | -9
CCN=C1SC(C(=O)Nc2ccc(Cl)c(Cl)c2)CC(=O)N1CC (stereo unspecified) | 7 | 13 | 5 | -5 | 4 | -1
O=C(c1ccccc1)c1ccc(O)cc1O | -10 | 2 | -3 | 9 | 16* | 9
CN1CCC(N(C)CC(=O)Nc2ccc3c(c2)OC(F)(F)O3)CC1 | 72* | 9 | -9 | -23 | 0 | -7
SMILES | M1 antag | M1 PAM parental | CHO-K1 Ca antag | CHRM1 PAM | CHO-K1 Ca ag | M1 ag
CN(CC(=O)Nc1ccccc1Cl)C(=O)COC(=O)/C=C/c1ccccc1 | 2 | -20 | -6 | 12 | 1 | 2
CCN(CC)S(=O)(=O)c1cccc(NC(=O)COC(=O)c2ccc(Br)o2)c1 | 11 | 0 | 6 | -8 | 25* | -1
CCCC1C2CN(C(C)C)CC=C2C(C#N)=C(N)C1(C#N)C#N (stereo unspecified) | 38* | 6 | 5 | -20 | 4 | -1
CC(C)(C)c1cc(C(=O)NNC(=O)Nc2ccccc2)n(Cc2ccccc2)n1 | -8 | 6 | 2 | 4 | 5 | -2
COc1ccc(S(N)(=O)=O)cc1C(=O)OCCCOC(=O)c1cc(S(N)(=O)=O)ccc1OC | -11 | 15 | -7 | 10 | 0 | -2
CC1CCN(c2ccc3c(c2)S(=O)(=O)c2cccc(C(=O)NCc4ccc(F)cc4)c2C3=O)CC1 | -4 | 17 | -12 | 6 | 3 | -2
COC(=O)[C@@H]1CCCN1C(=O)c1ccc(OC2CCN(Cc3ccccn3)CC2)cc1 | -22 | -10 | -13 | 28* | 0 | -4
NC(=S)Cc1nc(-c2ccccc2)cs1 | 12 | -10 | 32* | -8 | 2 | -2
CCOC(=O)n1c(=O)oc2ccc(Cl)cc21 | -5 | -6 | 29* | -2 | 0 | 0
COc1ccc(CN2CC(C(=O)N3CC(C)CC(C)C3)CC2=O)cc1 (stereo unspecified) | -2 | 3 | 8 | 10 | 1 | -2
Cc1ccc(Nc2cc(=O)n(C)c(=O)[nH]2)cc1C | -15 | 16 | -11 | 13 | 1 | -2
CCN(c1ccccc1)S(=O)(=O)c1cccc(C(=O)OCC(=O)c2c(N)n(C)c(=O)n(C)c2=O)c1 | 30 | 5 | -20 | -17 | 7 | -4
CCCCCC(O)(CCN1CCCCC1)c1ccc(OCC)cc1 (stereo unspecified) | 99* | -4 | 2 | -32 | 1 | -14
CC(=O)N1CCN(CC(=O)Nc2cccc(S(=O)(=O)N3CCCCCC3)c2)CC1 | 0 | -14 | 27* | 9 | 0 | -2
CC1(C(=O)Nc2cccc3c2CCCC3)CCN1C(=O)Cc1ccccc1Cl (stereo unspecified) | 0 | 6 | -9 | -7 | 2 | -2
Cc1ccc(-c2nnn(CC(=O)N(CC(=O)NC3CCCC3)c3cccc(F)c3)n2)o1 | -7 | -18 | -11 | 11 | 1 | -1
CCCCC(=O)NC(=S)NNC(=O)c1ccc(Cl)cc1Cl | 6 | 3 | -16 | -5 | 26* | 25*
CCN1CCc2c(sc(NC(=O)Cc3ccccc3)c2C(N)=O)C1 | -7 | 26 | -11 | 3 | 1 | -9
